# Data taken from PubChem BioAssay (NCATS).
# Inconclusive results are not listed. A number with no mark means an inactive call. Activity calls are given as the source filed them. Calls come from the whole dose curve; as a rule, active = well fitted inhibition curve with a large enough effect; inconclusive = small, poorly fitted or top-dose-only effect; inactive = no such curve, though single readings can be large or run the other way.
# System: Zika virus NS2B-NS3 protease (unlinked complex)
# Assay: Primary screen GU Rhodamine qHTS for Zika virus inhibitors: Unlinked NS2B-NS3 protease assay (AID 1347159); note: nearly all actives have a fitted effect of over 60% in size
# Conditions: Recombinant ZIKV NS2B-NS3 protease, Rhodamine110 substrate fluorescence; series mostly up to 107 µM; activity change, negative = inhibition: at the top concentration
# Outline: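 Enzyme 25 nM in Tris-HCl pH 8.0 + 0.01% Tween 20; compounds up to 114 microM, 15 min RT dark; + Rhod110 substrate 1.5 microM; read t0 and 15 min; delta fluorescence → % inhibition → 4-parameter Hill fit.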
# % is set by controls: 0 for no effect and ±100 for the full control effect; potency is the fitted concentration of half-maximal effect.
Compound,"activity change, negative = inhibition [%]",Potency
CC(C)C[C@H](CO)Nc1nc(S[C@@H](C)c2ccccc2)nc2nc(N)sc12,25.2,
C[C@@H]1CC[C@@]23CC[C@]4(C)[C@@](C=CC5[C@@]6(C)CC[C@H](O)C(C)(C)C6CC[C@]54C)(OC2=O)C3[C@H]1C (stereo partly drawn),,6.31 µM (active)
O=C(O)c1cc(N(Cc2ccc(C3CCCCC3)cc2)C(=O)c2ccc(Oc3ccccc3)cc2)ccc1O,,1.26 µM (active)
C=C1/C(=C/C=C2\CCC[C@]3(C)[C@@H]([C@H](C)/C=C/[C@@H](C)C(C)C)CC[C@@H]23)C[C@@H](O)C[C@@H]1O,,31.6 µM (active)
O=C(O)c1cccc(-c2ccc(-c3cn(C(=O)N4CCCCC4Cc4ccccc4)nn3)cc2)c1 (stereo not drawn),,3.98 µM (active)
COc1cc2ncc(-c3ccccc3)nc2cc1OC,1.4,
CC#C[C@@H](CC(=O)O)c1ccc(OCc2ccc(CN3CCC4(C=Cc5ccccc54)CC3)s2)cc1,,3.16 µM (active)
O=S(=O)(Nc1cc(Cl)c(Oc2cnc3ccccc3c2)c(Cl)c1)c1ccc(Cl)cc1Cl,,1.78 µM (active)
O=C(Nc1cc(C(F)(F)F)cc(C(F)(F)F)c1)c1cnc(Cl)nc1C(F)(F)F,,15.8 µM (active)
CC(C)(C)Sc1c(CC(C)(C)C(=O)O)n(Cc2ccc(Cl)cc2)c2ccc(OCc3ccc4ccccc4n3)cc12,,2.82 µM (active)
Cc1cc(OCCCS(C)(=O)=O)cc(C)c1-c1cccc(COc2ccc3c(c2)OCC3CC(=O)O)c1 (stereo not drawn),,12.6 µM (active)
CC1=C(C(=O)OC2CCCCC2)C(c2ccc([N+](=O)[O-])cc2)C2=C(CC(C)(C)CC2=O)N1 (stereo not drawn),1.15,
COc1ccc2cc(-c3cc(-c4cc(Cl)cc(Cl)c4)nn3C(C)c3ccc(C(=O)NCCC(=O)O)cc3)ccc2c1 (stereo not drawn),,2.24 µM (active)
O=C(O)c1ccc(S(=O)(=O)N(Cc2ccc(OC(F)(F)F)cc2)c2ncc(C(F)(F)F)cc2Cl)cc1,,4.47 µM (active)
CC(C)(C)c1ccc(C(=O)Nc2cc(Cl)c(Br)cc2C(=O)O)cc1,,2.51 µM (active)
COc1ccc2nccc(C(=O)CC[C@@H]3CCN(CC#Cc4cc(F)cc(F)c4F)C[C@@H]3C(=O)O)c2c1,,25.1 µM (active)
COc1cc(C[C@H]2C(=O)OC[C@@H]2Cc2ccc(OC)c(OC)c2)ccc1O,56.1,
O=C(Nc1ccc(-c2ccc(Cl)c(Cl)c2)cc1)C1=C(O)c2ccccc2S(=O)(=O)N1,,2.82 µM (active)
Cc1noc(-c2ccc(-c3ccc(CC(=O)O)cc3)cc2)c1NC(=O)O[C@H](C)c1ccccc1Cl,,3.16 µM (active)
CC(O)(C(=O)O)C1CCC2(C)C1CCC1(C)C2CCC2C3(C)CCC(O)C(C)(COC4OC(CO)C(O)C(O)C4O)C3CCC21C (stereo not drawn),,7.94 µM (active)
C[C@H]1CO[C@@H]2Cn3cc(C(=O)NCc4ccc(F)cc4F)c(=O)c(O)c3C(=O)N12,,35.5 µM (active)
CCc1ccccc1OC[C@@H](O)CN[C@H]1CCCc2ccccc21,72.7,
COc1cccc(N2CCN(C3=Nc4c(F)cccc4[C@H](CC(=O)O)N3c3cc(C(F)(F)F)ccc3OC)CC2)c1,,25.1 µM (active)
COc1cc(C(=O)O)ccc1NC(=O)C1NC(CC(C)(C)C)C(C#N)(c2ccc(Cl)cc2F)C1c1cccc(Cl)c1F (stereo not drawn),,2.51 µM (active)
CCCCCCCOc1cc2c(cc1/C(C)=C/c1ccc(C(=O)O)cc1)C(C)(C)CCS2(=O)=O,,1.78 µM (active)
Cc1cc(C)c2c(c1)C(N(Cc1cc(C(F)(F)F)cc(C(F)(F)F)c1)c1nnn(C)n1)CCCN2CC1CCC(C(=O)O)CC1 (stereo not drawn),,3.16 µM (active)
CN(C)CCCn1cc(C2=C(c3c[nH]c4ccccc34)C(=O)NC2=O)c2ccccc21,130,

# System: Zika virus NS2B-NS3 protease (linked construct)
# Assay: Primary screen NINDS Rhodamine qHTS for Zika virus inhibitors (AID 1347160); note: nearly all actives have a fitted effect of over 55% in size
# Conditions: purified NS2B-NS3 protease, Rhodamine110 substrate fluorescence; series mostly up to 57.1 µM; activity change, negative = inhibition: at the top concentration
# Outline: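 Enzyme (25 nM, linked NS2B-NS3) was preincubated 15 min with compound in 10 mM Tris-HCl pH 8.0, 0.01% Tween 20. Rhodamine110 substrate (1.5 microM) was then added and fluorescence read at start and after 15 min.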
Compound,Potency,"activity change, negative = inhibition",outcome
O=C(O)c1cc(N(Cc2ccc(C3CCCCC3)cc2)C(=O)c2ccc(Oc3ccccc3)cc2)ccc1O,2.82 µM (active),,
C=C1/C(=C/C=C2\CCC[C@]3(C)[C@@H]([C@H](C)/C=C/[C@@H](C)C(C)C)CC[C@@H]23)C[C@@H](O)C[C@@H]1O,,-22.4%,
O=C(O)c1cccc(-c2ccc(-c3cn(C(=O)N4CCCCC4Cc4ccccc4)nn3)cc2)c1 (stereo not drawn),3.98 µM (active),,
N#Cc1ccc(N2N=C3c4ccc(C(=O)O)cc4CC[C@@H]3[C@@H]2C2CCCC2)cc1Cl,2 µM (active),,
COc1cc2ncc(-c3ccccc3)nc2cc1OC,,26.5%,
CC#C[C@@H](CC(=O)O)c1ccc(OCc2ccc(CN3CCC4(C=Cc5ccccc54)CC3)s2)cc1,5.62 µM (active),,
COc1ccc(-c2ccccc2)cc1NS(=O)(=O)c1cc(Cl)cc(Cl)c1O,1.58 µM (active),,
O=C(O)c1ccc(N2C(=O)/C(=C/c3ccc(-c4ccc([N+](=O)[O-])cc4)o3)C=C2c2ccccc2)cc1,1.78 µM (active),,
O=S(=O)(Nc1cc(Cl)c(Oc2cnc3ccccc3c2)c(Cl)c1)c1ccc(Cl)cc1Cl,3.98 µM (active),,
O=C(Nc1cc(C(F)(F)F)cc(C(F)(F)F)c1)c1cnc(Cl)nc1C(F)(F)F,,-29.1%,
CC(C)(C)Sc1c(CC(C)(C)C(=O)O)n(Cc2ccc(Cl)cc2)c2ccc(OCc3ccc4ccccc4n3)cc12,4.47 µM (active),,
Cc1ccc(OC[C@H](O)[C@H](C)NC(C)C)c2c1CCC2,,46%,
Cc1cc(OCCCS(C)(=O)=O)cc(C)c1-c1cccc(COc2ccc3c(c2)OCC3CC(=O)O)c1 (stereo not drawn),,-18.2%,
CC1=C(C(=O)OC2CCCCC2)C(c2ccc([N+](=O)[O-])cc2)C2=C(CC(C)(C)CC2=O)N1 (stereo not drawn),31.6 µM (active),,
COc1ccc2cc(-c3cc(-c4cc(Cl)cc(Cl)c4)nn3C(C)c3ccc(C(=O)NCCC(=O)O)cc3)ccc2c1 (stereo not drawn),,-17.6%,
CC#C[C@@H](CC(=O)O)c1ccc(OCc2cccc(-c3ccc(C(F)(F)F)cc3)c2)cc1,1.58 µM (active),,

Compound,Potency,"activity change, negative = inhibition",outcome
CC(C)C[C@H](C(=O)O)c1cc(-c2ccc(C(F)(F)F)cc2)cc(-c2ccc(C(F)(F)F)cc2)c1,3.55 µM (active),,
O=C(O)c1ccc(S(=O)(=O)N(Cc2ccc(OC(F)(F)F)cc2)c2ncc(C(F)(F)F)cc2Cl)cc1,4.47 µM (active),,
COc1ccc2nccc(C(=O)CC[C@@H]3CCN(CC#Cc4cc(F)cc(F)c4F)C[C@@H]3C(=O)O)c2c1,,,inactive
COc1cc(C[C@H]2C(=O)OC[C@@H]2Cc2ccc(OC)c(OC)c2)ccc1O,,11.8% [at 33.1 µM],
O=S(=O)(c1ccccc1)N(CC(F)(F)F)c1ccc(C(O)(C(F)(F)F)C(F)(F)F)cc1,,16.2%,
O=C(Nc1ccc(-c2ccc(Cl)c(Cl)c2)cc1)C1=C(O)c2ccccc2S(=O)(=O)N1,3.98 µM (active),,
Cc1noc(-c2ccc(-c3ccc(CC(=O)O)cc3)cc2)c1NC(=O)O[C@H](C)c1ccccc1Cl,4.47 µM (active),,
CCC(C)/C=C(C)/C=C/C1=CC2=CC(=O)C3(C)OC(C)(O)C(C(=O)OC)C3C2=CO1 (stereo not drawn),,-22.1% [at 33.1 µM],
C[C@H]1CO[C@@H]2Cn3cc(C(=O)NCc4ccc(F)cc4F)c(=O)c(O)c3C(=O)N12,,1.45%,
CCc1ccccc1OC[C@@H](O)CN[C@H]1CCCc2ccccc21,,140%,
COc1cc(C(=O)O)ccc1NC(=O)C1NC(CC(C)(C)C)C(C#N)(c2ccc(Cl)cc2F)C1c1cccc(Cl)c1F (stereo not drawn),,-21.5%,
CCCCCc1ccc(/C=C/C(=O)Nc2cc(Cl)ccc2C(=O)O)cc1,2 µM (active),,
CCCCCCCOc1cc2c(cc1/C(C)=C/c1ccc(C(=O)O)cc1)C(C)(C)CCS2(=O)=O,2.51 µM (active),,
Cc1cc(C)c2c(c1)C(N(Cc1cc(C(F)(F)F)cc(C(F)(F)F)c1)c1nnn(C)n1)CCCN2CC1CCC(C(=O)O)CC1 (stereo not drawn),3.55 µM (active),,
CN(C)CCCn1cc(C2=C(c3c[nH]c4ccccc34)C(=O)NC2=O)c2ccccc21,,37.9%,
